Shown are actives, neighbours in structure and some others; about 2.2% of the full set was active somewhere.
PGC1a acetyl inh – modulators of PGC1a acetylation; 350,000 compounds, 0.17% hits; inhibition, % at 15.6 µM; U2OS PGC1a acetylation, AlphaScreen anti-acetyl-lysine; with virally co-expressed GCN5 acetyltransferase;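 active = every replicate shows inhibition of at least 40%; inconclusive = mean inhibition at least 40% but some replicate below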;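 also: 0% = neutral control wells and 100% = positive control wells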
EWS-Fli inh – inhibitors of EWS/Fli oncoprotein transcriptional activity. A673 NR0B1-luciferase reporter, viability-normalised. inhibition, % at 12.6 µM. 350,000 compounds, 0.67% hits;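 active = mean inhibition of at least 50% after viability correction, with every replicate also passing that limit; inconclusive = mean reaches 50% but only one of two replicates passes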;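 also: firefly luciferase signal divided by Alamar Blue viability fluorescence both relative to DMSO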
MITF TRPM1 inh – inhibitors of MITF-driven TRPM1 promoter in melanoma cells. inhibition, % at 12.5 µM. 330,000 compounds, 0.83% hits. SK-MEL-5 TRPM1 promoter luciferase, 24 h;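 active = mean inhibition across replicates of 60% or more, whatever share of single replicates reaches that level; inconclusive = some that reach 60%, reason not given; inactive = mean inhibition across replicates below 60%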
PAX8 inh HTS – PAX8 transcriptional activity inhibition; RMG-I TPO-luciferase reporter, SteadyGlo, 24 h; inhibition, % at 12.6 µM; 360,000 compounds, 1.2% hits; AID 652154;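 active = mean replicate inhibition at least 60% with every replicate also reaching 60%; inconclusive = only one of the two criteria is met; inactive = mean below 60% and not all replicates reaching 60%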;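 also: luciferase light reporting Pax8 driven TPO promoter activity; plate controls were median of neutral control wells for no effect and mitoxantrone controls for full effect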
LMP1 NFkB inh – reduces LMP1-driven NF-kappaB luciferase signal | LMP1-induced NF-kappaB luciferase reporter cells, luminescence | inhibition, % at 12.5 µM | 350,000 compounds, 0.69% hits | AID 504558; in the data active = inhibition above about 41%; inconclusive = no clear call, values can overlap the other calls;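 also: 0% = neutral control wells and 100% = reference inhibitor control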
LGR2 antag – Drosophila LGR2 receptor signaling inhibition. inhibition, % at 9.99 µM. AID 720647. 380,000 compounds, 0.35% hits. HEK293 LGR2, CRE-luciferase, bursicon-stimulated, 4 h;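 active = drop in luminescence signal, shown as inhibition above about 50% in the replicate tests, limit read from the data, passing the limit was not always enough; inconclusive = probably only some replicates passing the limit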;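 also: agonist challenge used bursicon conditioned medium at about half maximal strength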
* marks the source's active call; other numbers are inactive results; ? = inconclusive; . = no result given; ! = not confirmed by another sample.

SMILES	PGC1a acetyl inh	EWS-Fli inh	MITF TRPM1 inh	PAX8 inh HTS	LMP1 NFkB inh	LGR2 antag
Cc1noc(C)c1NC(=O)Nc1ccc2c(c1)CC(=O)N([C@@H](C)CO)C[C@@H](C)[C@H](CN(C)Cc1ccc(Cl)c(Cl)c1)O2	0	29	.	-7	.	14
COCC(=O)N1C[C@H](C)[C@H](OC)CN(C)C(=O)c2ccc(NC(=O)Nc3cccc(F)c3)cc2OC[C@@H]1C	2	56*	.	.	.	5
CC(=NNC(=S)N1CC2CCC(CC2)C1)c1ccccn1	.	5	.	-17	33	?
CC1(C)CC(N2CCN(Cc3ccccc3)CC2)=CC(=[N+]2CCCCC2)C1	-9	1	67*	69*	15	11
O=C(Nc1ccc(Cl)c(C(F)(F)F)c1)NC1CC2CCCC(C1)N2Cc1ccccc1 (centres undefined)	.	18	.	29	.	82*
C[C@H]1CN([C@@H](C)CO)C(=O)c2cc(NC(=O)Cc3ccccc3)ccc2O[C@@H]1CN(C)Cc1ccc(C(F)(F)F)cc1	1	-1	.	67*	.	-2
Cc1oc(-c2cccc(Cl)c2)nc1CN1CCC(C(=O)NCCCN2CC(C)CC(C)C2)CC1 (centres undefined)	.	.	96*	.	-33	.
CC(=O)Nc1ccc(Nc2nc(-c3sc(NC(C)=O)nc3C)cs2)cc1	-19	6	19	18	22	5
CC1CC(Nc2ccccc2)c2ccccc2N1C(=O)c1ccccc1F (centres undefined)	-23	63*	13	35	15	20
CC(=O)NC(CCc1ccc(Cl)c(Cl)c1)c1cccc(O)c(=O)c1 (centres undefined)	.	-3	.	91*	32	.
C[C@H]1CCCCO[C@H](CN(C)S(=O)(=O)c2ccc(F)cc2)[C@@H](C)CN([C@@H](C)CO)C(=O)c2cc(NS(C)(=O)=O)ccc2O1	-1	-4	.	-5	.	-9
CO[C@H]1CN(C)C(=O)c2cc(NC(=O)NC(C)C)ccc2OC[C@@H](C)N(Cc2ccc(-c3ccccn3)cc2)C[C@H]1C	-7	-1	.	.	.	5
CC(=O)Nc1c(C(=O)N2CCCCCC2)cnn1-c1ccccc1	1	.	15	.	79*	9
Cc1cc(=O)n(CCO)c(O)c1C#N	-3	.	10	-3	18	.
C[C@@H]1CN([C@@H](C)CO)S(=O)(=O)c2ccc(C#Cc3ccccc3F)cc2O[C@H]1CN(C)CC1CCOCC1	-6	23	.	94*	.	31
COCC(=O)N1C[C@@H](C)[C@H](OC)CN(C)C(=O)c2ccc(NC(=O)Nc3cccc(F)c3)cc2OC[C@H]1C	3	-9	.	.	.	-13
COc1cccc(S(=O)(=O)N[C@H]2C=C[C@H](CC(=O)NCc3ccccc3)O[C@H]2CO)c1	9	.	.	.	.	17
Cc1cccc(S(=O)(=O)N2[C@@H]3CNC[C@H]2C3c2ccc(-c3ccccc3C)cc2)c1 (some centres undefined)	6	59*!	.	11	.	-7
CN(C)CC(=O)N1[C@H](CO)[C@@H](c2ccccc2)C12CN(CCC(F)(F)F)C2	-1	-5	.	-10	.	25
C[C@@H]1CCCCO[C@H](CN(C)Cc2ccc(C(F)(F)F)cc2)[C@@H](C)CN([C@H](C)CO)C(=O)c2cc(NC(=O)Cc3ccccc3)ccc2O1	14	-25	.	-8	.	1
O=[N+]([O-])c1ccc(Oc2cccc(F)c2)c2ccncc12	71*	.	17	.	5	.
COc1ccc(S(=O)(=O)N(C)C[C@@H]2OCCCC[C@@H](C)Oc3ccc(NS(=O)(=O)c4ccc(C)cc4)cc3C(=O)N([C@H](C)CO)C[C@@H]2C)cc1	3	-1	.	-13	.	-4
COc1ccc(NC(=O)C(=O)NCC2CCCN2S(=O)(=O)c2cc(C)ccc2C)cc1 (centres undefined)	-2	57*	31	34	9	10
Cc1noc(C)c1S(=O)(=O)Nc1ccc2c(c1)C(=O)N([C@H](C)CO)C[C@H](C)[C@@H](CN(C)C(=O)c1ccccc1)OCCCC[C@H](C)O2	-1	-5	.	-6	.	-9
Cc1cccc(NC(=O)c2ccc([N+](=O)[O-])o2)c1C	-7	19	56	?	-14	9
SMILES	PGC1a acetyl inh	EWS-Fli inh	MITF TRPM1 inh	PAX8 inh HTS	LMP1 NFkB inh	LGR2 antag
C/C(=N/NC(=O)c1ccc(C(C)(C)C)cc1)c1ccccn1	7	-14	22	14	47*	-53
COc1ccc(/C=C2/SC(=S)N(c3ccc(S(=O)(=O)Nc4nccs4)cc3)C2=O)cc1	-10	10	1	16	6	30
CCOC(=O)N1CCC(NC(=O)c2ccc3c(c2)N=C(CC)c2cc(C)ccc2S3)CC1	-8	.	25	48	8	10
Cc1ccc(S(=O)(=O)N(C)C[C@H]2Oc3ccc(NC(=O)Cc4ccccc4)cc3C(=O)N([C@H](C)CO)C[C@@H]2C)cc1	-18	1	.	84*	.	-9
COc1ccc(/C=N/NC(=O)COc2ccccc2-c2ccccc2)cc1	-21	.	31	74*	74*	-7
COc1ccc(-c2nc3c(c(SCC(=O)Nc4cccc(O)c4)n2)Cc2c(CO)cnc(C)c2O3)cc1	-7	.	7	88*	-11	16
CCN1CCN(Cc2ccc(NC(=O)c3cc(NC(=O)c4cnn(-c5ccccc5)c4N)cc(OC)c3)cc2C(F)(F)F)CC1	-13	61*	79*	-2	5	-17
Cc1ccc(OCC(=O)NNC(=S)NC(=O)C2CC2)c(C)c1	.	.	9	20	7	8
O=C(C[C@@H]1CC[C@H]2[C@@H](COC[C@H](O)CN2Cc2ccc(Oc3ccccc3)cc2)O1)N1CCc2ccccc2C1	-19	31	.	106*	.	.
CC(=O)c1c(C)[nH]c(C(=O)Nc2nc(-c3ccc(-c4ccccc4)cc3)cs2)c1C	-6	2	-5	-34	23	91*
C[C@H]1CN([C@@H](C)CO)C(=O)c2cccc(NS(=O)(=O)c3cccs3)c2O[C@@H]1CN(C)Cc1ccc(-c2ccccc2)cc1	-2	-1	.	-12	.	4
O=C(C[C@@H]1CC[C@@H]2[C@H](COC[C@@H](O)CN2Cc2ccccc2)O1)NCCCN1CCOCC1	1	3	.	1	.	-2
O=C(NCc1ccc2c(c1)OCO2)C(C(=O)c1ccccc1)n1cc(Cl)ccc1=O (centres undefined)	.	-5	10	85*	-17	0
COc1ccc(S(=O)(=O)N2CC[C@@H]3[C@H]2c2cc(C#Cc4cccnc4)ccc2N[C@@H]3CO)cc1	-16	8	.	-5	.	6
COC1=C(N)C(=O)c2nc(C)ccc2C1=O	9	-68	113*	-5	1	-7

Source: PubChem BioAssay
